Results reported in PubChem BioAssay (Tox21).
Inconclusive results are not listed. Active and inactive are the calls of the source. Unless noted, the call rests on the fitted dose curve; in most records, active means well fitted curve in the direction sought with a large enough effect in the repeat runs; inconclusive means weak or mixed curves; inactive means no such curve, though single readings can be large; an effect the other way counts as inactive or inconclusive.

Experiments:
[1] = qHTS assay to identify small molecule agonists of the peroxisome proliferator-activated receptor delta (PPARd) signaling pathway - cell viability counter screen (AID 743211); further: nearly all actives have a fitted effect of over 55% in size
Method in brief: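 Counter screen for cytotoxicity run in parallel with the PPARd reporter screen. Beta-lactamase reporter HEK293H cells exposed to compounds 17 h; ATP-based CellTiter-Glo luminescence quantified viability.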

[2] = biological target: Peroxisome proliferator-activated receptor delta (Homo sapiens) (UniProt Q03181); test: qHTS assay to identify small molecule agonists of the peroxisome proliferator-activated receptor delta (PPARd) signaling pathway (AID 743212; calls by dose curve)
Method in brief: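 Quantitative high-throughput agonist screen in a HEK293H beta-lactamase reporter line under UAS control. Compounds in DMSO, at 37 C. Fluorescence read after 2 h with FRET substrate at room temperature.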

[3] = qHTS assay to identify small molecule antagonists of the peroxisome proliferator-activated receptor delta (PPARd) signaling pathway - cell viability counter screen (AID 743213); further: nearly all actives have a fitted effect of over 50% in size
Method in brief: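 Same-well viability: cells pre-incubated 5 h, dosed with compound plus 300 nM L165041, kept 17 h at 37 C, FRET substrate 2 h RT, then CellTiter-Glo 30 min RT and luminescence.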

[4] = biological target: Peroxisome proliferator-activated receptor delta (Homo sapiens) (UniProt Q03181); test: qHTS assay to identify small molecule antagonists of the peroxisome proliferator-activated receptor delta (PPARd) signaling pathway (AID 743215; active means well fitted inhibition curve with a large enough effect in the signal ratio in the repeat runs, not every such curve was filed as active; the % refers to the signal ratio;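 further: cells stimulated with agonist L165041 at 300 nM final during compound exposure; series mostly up to about 62 µM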)
Method in brief: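 Antagonist-mode beta-lactamase reporter screen: HEK293H cells with UAS-bla under PPARd control, stimulated by 300 nM L165041 (final) alongside test compound for 17 h at 37 C, then FRET fluorescence after 2 h substrate incubation.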

[5] = qHTS assay to identify small molecule agonists of the farnesoid-X-receptor (FXR) signaling pathway - cell viability counter screen (AID 743218); further: nearly all actives have a fitted effect of over 45% in size
Method in brief: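 In GeneBLAzer FXR-UAS-bla HEK 293T cells, compounds act for 16 h at 37 C. Cell viability is then scored in the reporter wells by CellTiter-Glo, 30 min at RT, luminescence.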

[6] = biological target: Vitamin D3 receptor (Homo sapiens) (UniProt P11473); test: qHTS assay to identify small molecule agonists of the vitamin D receptor (VDR) signaling pathway (AID 743222; calls by dose curve)
Method in brief: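 Agonist activity measured in VDR-bla reporter cells. Exposure 16 h, 37C, 5% CO2; detection by B/G FRET substrate, 2 h RT.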

[7] = biological target: Vitamin D3 receptor (Homo sapiens) (UniProt P11473); test: qHTS assay to identify small molecule antagonists of the vitamin D receptor (VDR) signaling pathway (AID 743223; active means well fitted inhibition curve with a large enough effect in the signal ratio in the repeat runs, not every such curve was filed as active; the % refers to the signal ratio)
Method in brief: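 Cells carrying a VDR-driven beta-lactamase reporter (VDR-bla) were co-treated with compound and 3 nM final 1alpha,25-dihydroxyvitamin D3 for 16 h at 37C; reporter activity was measured as FRET substrate fluorescence after 2 h at room temperature.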

[8] = qHTS assay to identify small molecule antagonists of the farnesoid-X-receptor (FXR) signaling pathway - cell viability counter screen (AID 743221; active means well fitted cell-killing curve with a large enough effect in the repeat runs, not every such curve was filed as active; further: nearly all actives have a fitted effect of over 50% in size)
Method in brief: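 Multiplexed counter screen: viability of FXR-bla HEK 293T cells under agonist stimulation by chenodeoxycholic acid (50 uM, final) and test compound for 16 h at 37 C, measured by CellTiter-Glo luminescence in the reporter wells.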

[9] = biological target: Bile acid receptor (Homo sapiens) (UniProt Q96RI1); test: qHTS assay to identify small molecule antagonists of the farnesoid-X-receptor (FXR) signaling pathway (AID 743217; active means well fitted inhibition curve with a large enough effect in the signal ratio in the repeat runs, not every such curve was filed as active; the % refers to the signal ratio)
Method in brief: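 Beta-lactamase reporter under UAS control in HEK 293T cells; compound exposure 16 h at 37 °C in the presence of chenodeoxycholic acid (50 uM final); signal from B/G FRET substrate after 2 h at room temperature.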

[10] = biological target: Bile acid receptor (Homo sapiens) (UniProt Q96RI1); test: qHTS assay to identify small molecule agonists of the farnesoid-X-receptor (FXR) signaling pathway (AID 743220; active means well fitted activation curve with a large enough effect in the signal ratio in the repeat runs, not every such curve was filed as active; the % refers to the signal ratio)
Method in brief: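 Beta-lactamase reporter under UAS control in GeneBLAzer FXR HEK 293T cells (5000/well) measured with LiveBLAzer FRET substrate after 2 h at room temperature. Compound exposure lasted 16 h at 37C.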
On the % scale 0 is the no-effect control and ±100 the full control effect.

Sequence of Bile acid receptor (Homo sapiens) (Q96RI1 whole entry, looked up): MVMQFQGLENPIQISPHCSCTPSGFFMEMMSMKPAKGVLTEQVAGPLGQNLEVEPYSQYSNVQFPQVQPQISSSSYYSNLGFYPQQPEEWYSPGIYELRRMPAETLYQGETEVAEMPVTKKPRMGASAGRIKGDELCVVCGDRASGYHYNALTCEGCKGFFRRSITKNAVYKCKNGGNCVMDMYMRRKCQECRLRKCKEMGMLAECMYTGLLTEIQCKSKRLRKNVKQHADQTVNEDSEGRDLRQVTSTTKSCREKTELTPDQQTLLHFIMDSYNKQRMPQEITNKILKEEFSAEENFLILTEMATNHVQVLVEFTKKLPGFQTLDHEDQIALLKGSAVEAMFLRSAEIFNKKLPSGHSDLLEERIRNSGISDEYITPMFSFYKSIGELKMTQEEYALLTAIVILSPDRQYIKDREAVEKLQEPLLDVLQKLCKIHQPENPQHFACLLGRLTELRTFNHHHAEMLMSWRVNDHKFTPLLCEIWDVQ
Sequence of Peroxisome proliferator-activated receptor delta (Homo sapiens) (Q03181 whole entry, looked up): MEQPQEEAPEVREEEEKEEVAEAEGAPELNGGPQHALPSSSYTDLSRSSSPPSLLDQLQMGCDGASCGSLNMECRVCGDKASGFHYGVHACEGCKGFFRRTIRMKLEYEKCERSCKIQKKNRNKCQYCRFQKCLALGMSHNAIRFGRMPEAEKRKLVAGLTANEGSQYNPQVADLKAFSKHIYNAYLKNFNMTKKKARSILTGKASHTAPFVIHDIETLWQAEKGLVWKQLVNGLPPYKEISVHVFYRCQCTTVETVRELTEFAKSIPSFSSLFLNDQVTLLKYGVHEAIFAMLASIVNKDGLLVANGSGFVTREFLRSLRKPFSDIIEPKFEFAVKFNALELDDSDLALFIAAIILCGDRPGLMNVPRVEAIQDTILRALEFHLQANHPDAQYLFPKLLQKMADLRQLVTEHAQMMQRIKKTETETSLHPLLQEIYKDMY
Sequence of Vitamin D3 receptor (Homo sapiens) (P11473 whole entry, looked up): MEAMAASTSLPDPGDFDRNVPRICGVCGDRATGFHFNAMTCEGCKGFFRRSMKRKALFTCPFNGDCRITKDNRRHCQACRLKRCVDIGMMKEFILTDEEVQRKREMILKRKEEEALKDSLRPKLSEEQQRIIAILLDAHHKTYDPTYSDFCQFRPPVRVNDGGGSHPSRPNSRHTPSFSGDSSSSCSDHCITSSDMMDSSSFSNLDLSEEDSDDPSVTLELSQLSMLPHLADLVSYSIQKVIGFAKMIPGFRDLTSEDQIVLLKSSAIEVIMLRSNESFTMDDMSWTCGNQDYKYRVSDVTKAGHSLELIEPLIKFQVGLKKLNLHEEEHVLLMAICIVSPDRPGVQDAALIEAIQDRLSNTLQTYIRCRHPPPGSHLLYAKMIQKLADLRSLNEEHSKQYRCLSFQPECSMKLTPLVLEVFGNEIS

CC(C)=CCC/C(C)=C/C=O
inactive: Potency [1] | Potency [2] | Potency [3] | Potency [4] | Potency [5] | outcome [6] | Potency [7]

CCCOCC(C)O (stereo unspecified)
inactive: Potency [1] | Potency [2] | Potency [3] | Potency [4] | Potency [5] | outcome [6] | Potency [7]

CCCCCC(C)=O
inactive: Potency [1] | Potency [2] | Potency [3] | Potency [4] | Potency [5] | Potency [8] | outcome [6] | Potency [7]

CC1=CC(=O)CC(C)(C)C1
inactive: Potency [1] | Potency [2] | Potency [3] | Potency [4] | Potency [5] | outcome [6] | Potency [7]

OCC(O)CS (stereo unspecified)
inactive: Potency [1] | Potency [2] | Potency [3] | Potency [4] | Potency [5] | outcome [6] | Potency [7]

N#CCC(=O)O
inactive: Potency [1] | Potency [2] | Potency [3] | Potency [4] | Potency [5] | Potency [8] | outcome [6] | Potency [7]

O=[N+]([O-])c1ccccc1C(F)(F)F
inactive: Potency [1] | Potency [2] | Potency [3] | Potency [4] | Potency [5] | Potency [8] | outcome [6] | Potency [7]

CCCCCCCCCCCC(=O)N(C)CC(=O)O
inactive: activity change, negative = cytotoxicity [1] -1.87% [at 5.95 µM] | activation [2] 0.0552% [at 5.95 µM] | viability change, negative = cytotoxic [3] -8.19% [at 6.26 µM] | ratio activity, negative = inhibition [4] -7.38% [at 6.26 µM] | Potency [5] | Potency [8] | outcome [6] | activity change, negative = inhibition [7] 10.5% [at 6.95 µM]

C=CC(=O)NCOCCCC
inactive: Potency [1] | Potency [2] | Potency [3] | Potency [4] | Potency [5] | Potency [8] | outcome [6] | Potency [7]

O=C(c1ccccc1)c1ccc(O)c(O)c1O
inactive: Potency [1] | Potency [2] | Potency [3] | Potency [5] | outcome [6] | Potency [7]

Nc1cccc(N)n1
inactive: Potency [1] | Potency [2] | Potency [3] | Potency [4] | Potency [5] | Potency [8] | outcome [6] | Potency [7]

COc1cc(NC(=O)CC(C)=O)c(OC)cc1Cl
inactive: Potency [1] | Potency [2] | Potency [3] | Potency [5] | Potency [8]

Cc1cc(C)cc(O)c1
inactive: Potency [1] | Potency [2] | Potency [3] | Potency [4] | Potency [5] | outcome [6] | Potency [7]

OC[C@H]1O[C@@H](Oc2ccc(O)cc2)[C@H](O)[C@@H](O)[C@@H]1O
inactive: Potency [1] | Potency [2] | Potency [3] | Potency [4] | Potency [5] | Potency [8] | outcome [6] | Potency [7]

CC(=O)c1nccs1
inactive: Potency [1] | Potency [2] | Potency [3] | Potency [4] | Potency [5] | Potency [8] | outcome [6] | Potency [7]

CO[Si](CCCNCCN)(OC)OC
inactive: Potency [1] | Potency [2] | Potency [3] | Potency [4] | Potency [5] | Potency [8] | outcome [6] | Potency [7]

CC(C)c1ccc(C(C)C)cc1
inactive: Potency [1] | Potency [3] | Potency [9] | Potency [5] | Potency [10] | Potency [8] | outcome [6] | Potency [7]

Brc1ccc(Oc2ccc(Br)cc2)cc1
inactive: Potency [1] | Potency [2] | Potency [3] | Potency [4] | Potency [5] | outcome [6] | Potency [7]

Cc1ccccc1C=O
inactive: Potency [1] | Potency [2] | Potency [3] | Potency [4] | Potency [5] | Potency [8] | outcome [6] | Potency [7]

COC(=O)OC
inactive: Potency [1] | Potency [2] | Potency [3] | Potency [4] | Potency [5] | Potency [8] | outcome [6]

O=C(Cl)c1ccc(C(=O)Cl)cc1
inactive: Potency [1] | Potency [2] | Potency [3] | Potency [4] | Potency [5] | Potency [8] | outcome [6] | Potency [7]

CC(=O)OC[C@H]1O[C@@](COC(C)=O)(O[C@H]2O[C@H](COC(C)=O)[C@@H](OC(C)=O)[C@H](OC(C)=O)[C@H]2OC(C)=O)[C@@H](OC(C)=O)[C@@H]1OC(C)=O
inactive: Potency [1] | Potency [2] | Potency [3] | Potency [4] | Potency [5] | Potency [8] | outcome [6] | Potency [7]

CS(=O)(=O)c1ccc(Cl)cc1
inactive: Potency [1] | Potency [2] | Potency [3] | Potency [4] | Potency [5] | outcome [6] | Potency [7]

CC(O)CNCC(C)O (stereo unspecified)
inactive: Potency [1] | Potency [2] | Potency [3] | Potency [4] | Potency [5] | Potency [8] | outcome [6] | Potency [7]

OC1CCCCC1
inactive: Potency [1] | Potency [2] | Potency [3] | Potency [4] | Potency [5] | outcome [6] | Potency [7]

C=C(C)CC(C)(C)C
inactive: Potency [1] | Potency [3] | Potency [9] | Potency [5] | Potency [10] | outcome [6] | Potency [7]

O=Cc1ccc(CO)o1
inactive: Potency [1] | Potency [3] | Potency [9] | Potency [5] | Potency [10] | Potency [8] | outcome [6] | Potency [7]

O=C1C(N(CO)C(=O)NCO)N(CO)C(=O)N1CO (stereo unspecified)
inactive: Potency [1] | Potency [3] | Potency [5] | outcome [6] | Potency [7]
